According to PubChem BioAssay AID504773 (Broad Institute, 2011):
Results with a measured potency or affinity are listed apart. Activity calls are given as the source filed them.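 The calls were made as follows: active = polarization signal falls with dose and the fitted half-maximal concentration is at or below ten times the sample's top valid dose; inconclusive = flat curve at 30 to 70% inhibition, or poor fit; inactive = signal rises, flat within 30%, or potency beyond limit.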

What follows are molecules tested against Golgi-associated PDZ and coiled-coil motif-containing protein (Homo sapiens) (UniProt Q9HD26) (assay: CAL PDZ peptide-binding inhibitors, dose response, biochemical, fluorescence polarization, Cerulean-tagged CAL PDZ, cherry-picks (AID 504773;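 also: 0% = DMSO neutral wells and -100% = excess unlabeled competitor peptide wells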)). Settings: 1 h; series mostly up to 50 µM; activity change, negative = inhibition: at the top concentration.

Activity change, negative = inhibition, inactive:
O=C(Nc1ccccc1Cl)Nc1cccnc1Cl -19.9%, Nc1ccc(N(CCO)CCO)cc1 -4.31%, C/C(=N\NC(=O)C(O)c1ccccc1)c1ccc(Cl)s1 (stereo unspecified) 5.35%, O=C(NCc1ccccc1)c1cc2ccc(O)cc2oc1=O -30.7%, O=C(CCCn1c(=S)[nH]c2cc3c(cc2c1=O)OCO3)N1CCN(c2ccc(Cl)cc2)CC1 16.6%, Fc1ccc(-n2c(-c3ccc4ccccc4n3)n[nH]c2=S)cc1Cl -6.43%, Cc1ccc(C(=O)Nc2ccccc2)cc1S(=O)(=O)N1CCN(C)CC1 18.7%, Cc1c(NC(=O)CN2CCC(C(N)=O)CC2)cccc1[N+](=O)[O-] 7.36%, CC(=O)c1ccc(S(=O)(=O)N2CCN(c3ccccc3F)CC2)cc1 31.2%, CCc1ccc(C2CC(=O)N(c3cccc(F)c3)C3=C2C(=O)OC3)cc1 (stereo unspecified) 19.7%, CCC(C)(C)NC(=O)CSc1nc(Cc2ccccc2)nc2ccccc12 9.79%, CC(=O)N1CCN(c2ccc(NC(=O)C(c3ccccc3)c3ccccc3)cc2)CC1 9.33%, CC(C)Oc1ccc(C(=O)Nc2ccc(S(=O)(=O)N3CCN(C)CC3)cc2)cc1 28.6%, CN(C)CCNC(=O)COc1cccc2c1OC(C)(C)C2 18.5%, COc1ccc(C(=O)c2ccc(C)cc2)c(OC)c1OC 6.19%, Cc1ccc(S(=O)(=O)N2CCN(C(=O)c3ccccn3)CC2)cc1 13.7%, Cn1c(=O)c2c(ncn2CC(=O)Nc2nc(-c3ccccc3Cl)cs2)n(C)c1=O 6.53%, COc1ccc(OC)c(S(=O)(=O)NCCCn2ccnc2)c1 -6.91%, CC(C)OCCCNC(=O)C1CC(=O)N(CCc2ccc(F)cc2)C1 (stereo unspecified) -11.6%, CCN(CC)S(=O)(=O)c1ccc2nc(NC(=O)c3ccco3)sc2c1 -28.5%, Cc1sc2ncn(CC(=O)NCCCC(=O)N3CCN(Cc4ccc5c(c4)OCO5)CC3)c(=O)c2c1C -11.6%, CN(C)/N=C1\CCS(=O)(=O)c2sccc21 20.3%, N=c1c(S(=O)(=O)c2ccc(Cl)cc2)cc2c(=O)n3ccccc3nc2n1C1CCCCC1 19.1%, Cc1cc(C)nc(/N=C(\N)N2CCc3ccccc32)n1 -36.2%, O=C(NCCCn1ccnc1)c1ccccc1F 19.4%, O=C(NCc1ccccn1)c1ccc(NS(=O)(=O)c2ccccc2)cc1 10.4%, O=C(c1cccs1)N1CCN(C(=O)N2CCOCC2)CC1 -23%, Cc1nc(Cl)sc1C(=O)Nc1cc(F)cc(F)c1 -8.97%, CC(=O)Nc1ccc(N/C=C/C(=O)c2ccccc2)cc1 14.7%, CC1CCC(NC(=O)C2CCN(c3cnccn3)CC2)CC1 (stereo unspecified) 39.8%, CCOc1ccccc1N(CC(=O)Nc1cccc2ccccc12)S(C)(=O)=O 7.9%, O=C(c1c(Cl)cccc1Cl)N1CCCCCC1 -14.2%, COc1cc(C(=O)ON=C2C(C)=CC(=O)C=C2C)cc(OC)c1OC 28%, COc1cc([N+](=O)[O-])ccc1NC(=O)CN1CCN(C(=O)c2ccco2)CC1 -0.592%, CC1CCCC(C)N1/N=C/c1ccc(N(C)C)cc1 (stereo unspecified) -16.6%, Cc1cccc(Nc2nc(-c3ccc(F)cc3)cs2)n1 17.6%
